High-throughput results from PubChem BioAssay.
DAT uptake mod – changed hDAT dopamine uptake under cocaine IC80, either direction, primary screen, cocaine antagonist project, cell-based, LLC-PK1 hDAT, [14C]-dopamine uptake, MLSMR. B-score at 10 µM. 1.3% of 110,000 active. LLC-PK1 hDAT cells, [14C]-dopamine uptake with cocaine IC80; actives deviate in either direction. Sodium-dependent dopamine transporter (Homo sapiens), Q01959;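 active = Z score or B-score, a plate-position-corrected score, falls beyond the plate's 99.7% confidence bounds, in either direction; inactive = both scores lie inside the 99.7% bounds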
HePTP inhibitor – inhibitors of human HePTP phosphatase, primary screen, biochemical, absorbance, leukemia target. recombinant HePTP phosphatase activity, OD absorbance. 0.64% of 110,000 active. inhibition, % at 20 µM; in the data active = inhibition above about 50%
Target sequence (P35236 whole entry, looked up): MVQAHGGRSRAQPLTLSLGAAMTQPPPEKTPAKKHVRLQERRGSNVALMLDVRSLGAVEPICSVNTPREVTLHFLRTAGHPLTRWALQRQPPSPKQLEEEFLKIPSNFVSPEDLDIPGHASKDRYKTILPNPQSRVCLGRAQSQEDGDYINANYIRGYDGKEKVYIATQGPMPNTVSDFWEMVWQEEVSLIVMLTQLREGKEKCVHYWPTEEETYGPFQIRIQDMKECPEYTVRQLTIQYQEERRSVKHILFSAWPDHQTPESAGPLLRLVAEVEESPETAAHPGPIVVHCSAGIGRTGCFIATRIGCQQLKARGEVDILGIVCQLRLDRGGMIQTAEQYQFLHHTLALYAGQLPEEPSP
D1 mod – D1 CRE-luciferase signal change, two-sided – cell-based, HEK293 D1, dopamine EC30, D1 allosteric modulator project, primary screen; D(1A) dopamine receptor (Homo sapiens), P21728; dopamine EC30 potentiation; actives deviate in either direction; B-score at 10 µM; 5.9% of 58,000 active; AID 641, 2007;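 active = luminescence count or its row- and column-corrected plate score outside the 99.7% band of the plate's sample wells, on either side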
PLAP act – PLAP enzyme activators, biochemical, luminescence, HTS; purified PLAP enzyme, luminescent substrate read-out; hits give high values; activation fold at 20 µM; 1.2% of 96,000 active; AID 696, 2007; in the data active = activation fold above about 2
Candida biofilm – clotrimazole potentiators killing Candida biofilms, primary screen, with clotrimazole, Alamar Blue; C. albicans biofilm + clotrimazole; inhibition, % at 6 µM; 0.14% of 85,000 active;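 active = inhibition above 20%; inactive = inhibition below 20%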;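 also: preformed 24 hr biofilms exposed to compound for 48 hr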
TNAP act mid DEA – human TNAP enzyme activators, primary screen, biochemical, luminescent, intermediate phosphate acceptor level. 64,000 tested, under 10 active. activation factor at 20 µM. purified TNAP, CDP-star luminescence, 100 mM DEA, 30 min; hits give high values; scale: 0 levamisole-inhibited, 1 vehicle-only enzyme. AID 813, 2007. Alkaline phosphatase, tissue-nonspecific isozyme (Homo sapiens), P05186;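 active = activation factor of at least 2 at 20 µM, relative to controls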
D1 mod confirm – D1 receptor positive allosteric modulators, retest, confirmation, cell-based, HEK293 D1, CRE-luciferase, duplicate; shares compounds with D1 mod; dopamine EC30 potentiation; hits give high values; luminescence at 10 µM; 88% of 2,200 active; AID 642, 2007;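 active = luminescence in either of two replicates above the same-plate mean plus 3 SD of the low-dose dopamine control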
D1 no dopamine – D1 receptor agonism without dopamine, confirmation, mechanism study for D1 allosteric modulator project, cell-based, HEK293 D1, CRE-luciferase, secondary assay 1; 0.8% of 1,900 active; shares compounds with D1 mod; luminescence, no dopamine; hits give high values; luminescence at 10 µM; in the data active = luminescence above about 3900
Isoprot counter – counter-screen for D1 modulators: isoproterenol response in HEK293 cells; shares compounds with D1 mod; HEK293 D1 CRE-luciferase, isoproterenol EC30 counter-screen; hits give high values; luminescence at 10 µM; 63% of 2,200 active;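 active = luminescence in either replicate above plate mean of wells with a partly effective reference agonist dose plus 3 SD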;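 also: isoproterenol raises cAMP through native beta-adrenoceptor Gs so signal bypasses D1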
Of the large screens only hits and unclear results are named; the others gave an inactive call (follow-up assays come after a bar, where shown). The entries come from a sample that favours hits as a whole.

COC(=O)c1cccc(NC(=O)Cn2cnc3ccccc3c2=O)c1	none
Nc1nc(-c2ccccc2)cc(N2CCCC2)n1	none (no result: DAT uptake mod, D1 mod, PLAP act, Candida biofilm, TNAP act mid DEA)
COC(=O)C(CC(C)C)NC(=O)COC(=O)/C=C/c1ccc([N+](=O)[O-])cc1 (stereo not drawn)	none (no result: DAT uptake mod, D1 mod, PLAP act, Candida biofilm, TNAP act mid DEA)
COc1ccc(S(=O)(=O)N(CC(=O)NCc2ccc(C)cc2)Cc2ccccc2)cc1OC	none (no result: DAT uptake mod, D1 mod, PLAP act, Candida biofilm, TNAP act mid DEA)
Cc1c(C(=O)NC2CCCc3ccccc32)oc2ccc(S(=O)(=O)N3CCOCC3)cc12 (stereo not drawn)	D1 mod 6 | D1 mod confirm 7816 | D1 no dopamine inactive | Isoprot counter 4040
COC(=O)c1c(NC(=O)c2ccccc2[N+](=O)[O-])sc(Cc2ccccc2)c1C	none (no result: DAT uptake mod, D1 mod, PLAP act, Candida biofilm, TNAP act mid DEA)
CCCn1c(SCc2ccc(Cl)cc2)nc2c1c(=O)[nH]c(=O)n2C	D1 mod 5.2 | D1 mod confirm 11480 | Isoprot counter 3456
NC(=O)C1(N2CCCCC2)CCN(c2ccc3nnc(-c4ccccc4)n3n2)CC1	D1 mod 11 | D1 mod confirm 18940 | Isoprot counter 3956
CC1(C)OC(=O)C(=CNc2ccccc2F)C(=O)O1	D1 mod 5.7 (no result: DAT uptake mod) | D1 mod confirm 9180 | D1 no dopamine inactive | Isoprot counter 3276
COc1cc(NC(=O)COc2ccc(Br)cc2)cc(OC)c1	none (no result: DAT uptake mod, D1 mod, PLAP act, Candida biofilm, TNAP act mid DEA)
CC(C1CC2CCC1C2)n1c(COc2ccccc2F)nnc1SCC(N)=O (stereo not drawn)	none (no result: HePTP inhibitor, D1 mod, TNAP act mid DEA)
O=C1CC(c2cccs2)c2cc3c(cc2N1)OCCO3 (stereo not drawn)	D1 mod 7.02 | D1 mod confirm 10536 | D1 no dopamine inactive | Isoprot counter inactive
N#Cc1nc(-c2ccccc2Cl)oc1NCC1CCCO1 (stereo not drawn)	D1 mod 5.7 | D1 mod confirm 10656 | D1 no dopamine inactive | Isoprot counter 3572
CCC(Sc1nc(=O)cc(N)n1-c1ccccc1)C(=O)Nc1cc(C)on1 (stereo not drawn)	none
COc1ccc(-c2nc(C#N)c(NC(C)c3ccccc3)o2)cc1OC (stereo not drawn)	D1 mod 6.8 (no result: DAT uptake mod) | D1 mod confirm 12956 | Isoprot counter inactive
CCOc1ccc(C2=Nn3c(nnc3-c3ccccc3OC)SC2)cc1	D1 mod 28 (no result: Candida biofilm) | D1 mod confirm 21740 | Isoprot counter 15468
CCOCC(=O)Nc1c(C(=O)OCC)oc2ccccc12	D1 mod 8.8 | D1 mod confirm 17016 | D1 no dopamine inactive | Isoprot counter 4516
O=C(O)c1ccccc1SC1CC(=O)N(C2CCCCC2)C1=O (stereo not drawn)	D1 mod 3.9 (no result: PLAP act) | D1 mod confirm inactive | D1 no dopamine inactive | Isoprot counter inactive
FC(F)(F)c1nnc2sc(-c3cccs3)nn12	D1 mod 22 | D1 mod confirm 10532 | D1 no dopamine inactive | Isoprot counter 3440
COc1ccccc1-c1nnc2n1N=C(c1ccc(O)c(O)c1)CS2	D1 mod 23 | D1 mod confirm 21320 | Isoprot counter 12092
CCC(Sc1nc(=O)cc(N)n1CCc1ccccc1)C(=O)Nc1ccccc1C#N (stereo not drawn)	D1 mod 5.2 | D1 mod confirm 3424 | D1 no dopamine inactive | Isoprot counter inactive
Brc1ccc(-c2nnc3ccc(N4CCN(c5ccccc5)CC4)nn23)cc1	none (no result: Candida biofilm)
CCCCNC(=O)c1cc(-c2ccc(OC)c(OC)c2)on1	D1 mod 3.37 (no result: HePTP inhibitor) | D1 mod confirm 9084 | D1 no dopamine inactive | Isoprot counter inactive
COC(=O)c1sc2ccccc2c1C(=O)OC	D1 mod 10 (no result: PLAP act) | D1 mod confirm 9140 | D1 no dopamine inactive | Isoprot counter inactive
CCC(=O)Nc1ccc2oc(-c3ccc4ccccc4c3)nc2c1	none (no result: DAT uptake mod, D1 mod, PLAP act, Candida biofilm, TNAP act mid DEA)
Cc1cc(N2CCN(S(=O)(=O)c3ccc4c(c3)OCCO4)CC2)n2ncnc2n1	D1 mod 4.1 | D1 mod confirm 6428 | D1 no dopamine inactive | Isoprot counter inactive
COc1ccc(NC(=O)C2CC(c3ccc(OC)c(OC)c3)=NO2)cc1OC (stereo not drawn)	D1 mod 7.1 | D1 mod confirm 12656 | D1 no dopamine inactive | Isoprot counter 3552
Fc1cccc(Cl)c1-c1nnc2ccc(N3CCOCC3)nn12	D1 mod 16 | D1 mod confirm 10924 | D1 no dopamine inactive | Isoprot counter 4744
O=C1CC(Nc2ccc(F)cc2)C(=O)N1c1ccc(Br)cc1 (stereo not drawn)	none (no result: DAT uptake mod, D1 mod, PLAP act, Candida biofilm, TNAP act mid DEA)
CCOc1cc(-c2noc(CCC(=O)Nc3cccnc3)n2)ccc1OC	D1 mod 18.1 | D1 mod confirm 17716 | D1 no dopamine inactive | Isoprot counter 3168
CCCCCCCNC(=O)COc1ccc2c(c1)C(=O)CC(C)(C)O2	none (no result: HePTP inhibitor, D1 mod, TNAP act mid DEA)
COc1ccc(-c2cc(C(=O)N(C)Cc3ccccc3)no2)cc1OC	D1 mod 17 (no result: Candida biofilm) | D1 mod confirm 18128 | Isoprot counter 6364
Clc1ccc(-c2nnc3n2CCCCC3)cc1	none (no result: HePTP inhibitor, D1 mod, TNAP act mid DEA)
Cc1ccc(Cl)cc1N(Cc1ccc(C(=O)N(C(C)C)C(C)C)cc1)S(=O)(=O)c1ccccc1	none (no result: DAT uptake mod, D1 mod, PLAP act, Candida biofilm, TNAP act mid DEA)
O=C1COc2ccccc2N1Cc1ccccc1Cl	D1 mod 4.9 | D1 mod confirm 7968 | D1 no dopamine inactive | Isoprot counter inactive
NC(=O)c1ccccc1NC(=O)C1CC=CCC1C(=O)O (stereo not drawn)	none (no result: DAT uptake mod, D1 mod, PLAP act, Candida biofilm, TNAP act mid DEA)
COc1ccc(C(=O)N2CCc3cc(OC)c(OC)cc3C2)cc1OC	D1 mod 3.7 | D1 mod confirm 9712 | D1 no dopamine inactive | Isoprot counter 3188
COc1ccc(Nc2nc(N)nc(CSc3nnc(N)s3)n2)cc1	none (no result: HePTP inhibitor, D1 mod, TNAP act mid DEA)
COc1ccc(CC(=O)NNC(=O)c2ccco2)cc1OC	none (no result: DAT uptake mod, D1 mod, PLAP act, Candida biofilm, TNAP act mid DEA)
Cc1ccc(NC2c3ncccc3C(=O)N2C2CCCCC2)cc1 (stereo not drawn)	D1 mod 11 | D1 mod confirm 13584 | Isoprot counter 3228
COc1cccc(-c2nc(CSCC(=O)N3CCc4ccccc43)c(C)o2)c1	none
Brc1ccccc1C1=Nn2c(nnc2-c2ccccc2)SC1	D1 mod 12 | D1 mod confirm 13500 | D1 no dopamine inactive | Isoprot counter 5228
CCCn1c(Sc2nc3c(c(=O)[nH]c(=O)n3C)n2CCC)nc2c1c(=O)[nH]c(=O)n2C	none (no result: HePTP inhibitor, D1 mod, Candida biofilm, TNAP act mid DEA)
